A short description of experiment [1]: antimalarial activity against Dd2 strain (AID 2302;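 active means growth inhibition above 50% at the single 2 µM test dose, taken to imply half-maximal potency below 2 µM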;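 further: 0% = DMSO untreated growth and 100% = chloroquine plus artemisinin killed control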). The note with it: P. falciparum Dd2 in RBCs, LDH growth readout, 72 h; at 2 µM; hits give high values.
Experiment [2] can be described thus: HepG2 cytotoxicity, primary screen, cytotoxicity control for P. falciparum antimalarial project, cell-based, ATP luminescence (AID 2303;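 active means inhibition above 50%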;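 further: 0% = DMSO wells and 100% = digitonin-killed cells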). The note with it: HepG2 viability, 24-48 h, at 10 µM, hits give high values.
In experiment [3] the target is L-lactate dehydrogenase (Plasmodium falciparum (isolate CDC / Honduras)) (UniProt Q27743). The experiment is described as follows: PfLDH activity inhibition – cell lysate, 3D7 strain, counter-screen for P. falciparum growth inhibition project (AID 2304).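 Further: 0% = vehicle and 100% = reference inhibitor.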 The note with it: P. falciparum 3D7 crude extract, LDH APAD/NBT absorbance; at 2 µM; hits give high values.
The nature of experiment [4]: inhibition of 3D7 malaria parasite growth – strain 3D7 (AID 2306).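 Further: 0% = DMSO wells and 100% = chloroquine plus artemisinin control wells.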 The note with it: P. falciparum 3D7 erythrocytic growth, LDH absorbance, 72 h; at 2 µM; hits give high values.
The target of experiment [5] is Calcium-dependent protein kinase 1 (Plasmodium falciparum (isolate 3D7)) (UniProt P62344). The experiment is described as follows: PfCDPK1 kinase inhibitors, biochemical, TCAMS library (AID 1159585; cut-off not given, nearly all actives have IC50 up to about 0.98 µM;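 further: inhibitors leave more ATP so luminescence rises with inhibition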). Conditions: recombinant PfCDPK1, Kinase-Glo ATP depletion luminescence. (In Kinase-Glo more light means more ATP remaining.)
Experiment [6] concerns the target Plasmodium falciparum protein kinase 6 (PK6, PF3D7_1337100) (UniProt Q8IDW1). The experiment is described as follows: PfPK6 kinase inhibitors, biochemical, TCAMS library (AID 1159586). Conditions: recombinant PfPK6, Kinase-Glo ATP depletion luminescence.
Experiment [7] concerns the target Protein kinase 7 (PK7), Plasmodium falciparum 3D7 (PF3D7_0213400) (UniProt Q7YTF7). As to the kind of experiment: inhibition of Plasmodium PK7 catalytic activity – biochemical, TCAMS antimalarial set, Kinase-Glo luminescence (AID 1159587). The note with it: recombinant PfPK7, Kinase-Glo ATP depletion luminescence.
Experiment [8] has as its target Calcium-dependent protein kinase 4 (Plasmodium falciparum (isolate 3D7)) (UniProt Q8IBS5). The experiment is described as follows: PfCDPK4 kinase inhibitors, biochemical, TCAMS library (AID 1159588; cut-off not given, nearly all actives have IC50 up to about 0.91 µM). Conditions: recombinant PfCDPK4, Kinase-Glo ATP depletion luminescence.

For 20 compounds, growth inhibition, inhibition and outcome results are on record in PubChem BioAssay.

A number with no mark means an inactive call. For some of these results: Results with a measured potency or affinity are listed apart. Calls of active or inactive are those of the source. Unless noted, how the calls were made is not given here.

Calcium-dependent protein kinase 4 (Plasmodium falciparum (isolate 3D7)), sequence (Q8IBS5 whole entry, looked up): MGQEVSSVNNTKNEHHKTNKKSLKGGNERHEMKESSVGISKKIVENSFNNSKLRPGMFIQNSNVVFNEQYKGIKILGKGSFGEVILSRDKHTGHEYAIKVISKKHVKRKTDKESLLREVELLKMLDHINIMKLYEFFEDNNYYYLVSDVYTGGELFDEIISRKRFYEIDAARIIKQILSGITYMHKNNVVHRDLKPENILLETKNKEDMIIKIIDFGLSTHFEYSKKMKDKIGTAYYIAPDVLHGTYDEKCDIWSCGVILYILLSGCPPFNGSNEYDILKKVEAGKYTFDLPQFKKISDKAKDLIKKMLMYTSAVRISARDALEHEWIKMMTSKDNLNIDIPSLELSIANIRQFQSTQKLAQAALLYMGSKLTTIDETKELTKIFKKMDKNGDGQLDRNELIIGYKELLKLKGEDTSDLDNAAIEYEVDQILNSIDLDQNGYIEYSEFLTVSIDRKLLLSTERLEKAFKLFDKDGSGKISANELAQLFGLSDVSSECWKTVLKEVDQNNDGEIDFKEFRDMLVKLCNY
Protein kinase 7 (PK7), Plasmodium falciparum 3D7 (PF3D7_0213400), sequence (Q7YTF7 1-343): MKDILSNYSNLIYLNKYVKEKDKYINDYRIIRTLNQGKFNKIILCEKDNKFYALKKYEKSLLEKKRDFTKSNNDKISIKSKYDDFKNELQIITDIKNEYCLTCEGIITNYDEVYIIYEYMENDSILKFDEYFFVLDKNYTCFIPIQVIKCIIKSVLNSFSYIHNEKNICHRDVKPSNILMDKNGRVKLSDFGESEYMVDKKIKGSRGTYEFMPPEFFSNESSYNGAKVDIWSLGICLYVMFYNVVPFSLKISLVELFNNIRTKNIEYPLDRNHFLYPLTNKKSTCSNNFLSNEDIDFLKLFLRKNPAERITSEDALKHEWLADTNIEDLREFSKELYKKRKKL
Calcium-dependent protein kinase 1 (Plasmodium falciparum (isolate 3D7)), sequence (P62344 whole entry, looked up): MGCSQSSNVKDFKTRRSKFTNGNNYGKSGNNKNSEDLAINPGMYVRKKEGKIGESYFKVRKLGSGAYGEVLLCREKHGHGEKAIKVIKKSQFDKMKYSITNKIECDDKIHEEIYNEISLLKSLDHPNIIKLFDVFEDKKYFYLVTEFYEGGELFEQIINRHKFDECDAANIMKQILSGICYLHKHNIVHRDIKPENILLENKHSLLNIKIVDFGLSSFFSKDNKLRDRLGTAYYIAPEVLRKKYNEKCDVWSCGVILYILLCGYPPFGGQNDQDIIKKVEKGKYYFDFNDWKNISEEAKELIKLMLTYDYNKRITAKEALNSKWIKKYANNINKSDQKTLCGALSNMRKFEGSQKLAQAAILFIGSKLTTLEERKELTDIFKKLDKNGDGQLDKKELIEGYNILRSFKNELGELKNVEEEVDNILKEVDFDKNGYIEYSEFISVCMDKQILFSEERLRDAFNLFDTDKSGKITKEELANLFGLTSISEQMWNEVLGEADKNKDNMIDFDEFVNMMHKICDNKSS
Plasmodium falciparum protein kinase 6 (PK6, PF3D7_1337100), sequence (Q8IDW1 1-305): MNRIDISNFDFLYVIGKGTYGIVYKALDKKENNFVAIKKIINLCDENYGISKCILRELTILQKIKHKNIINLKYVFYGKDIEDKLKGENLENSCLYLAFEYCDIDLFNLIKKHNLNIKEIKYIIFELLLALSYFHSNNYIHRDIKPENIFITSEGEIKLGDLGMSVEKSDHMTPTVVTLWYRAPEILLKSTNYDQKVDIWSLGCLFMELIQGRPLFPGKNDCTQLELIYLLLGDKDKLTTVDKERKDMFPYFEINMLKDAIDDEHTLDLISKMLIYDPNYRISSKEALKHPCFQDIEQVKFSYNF
L-lactate dehydrogenase (Plasmodium falciparum (isolate CDC / Honduras)), sequence (Q27743 whole entry, looked up): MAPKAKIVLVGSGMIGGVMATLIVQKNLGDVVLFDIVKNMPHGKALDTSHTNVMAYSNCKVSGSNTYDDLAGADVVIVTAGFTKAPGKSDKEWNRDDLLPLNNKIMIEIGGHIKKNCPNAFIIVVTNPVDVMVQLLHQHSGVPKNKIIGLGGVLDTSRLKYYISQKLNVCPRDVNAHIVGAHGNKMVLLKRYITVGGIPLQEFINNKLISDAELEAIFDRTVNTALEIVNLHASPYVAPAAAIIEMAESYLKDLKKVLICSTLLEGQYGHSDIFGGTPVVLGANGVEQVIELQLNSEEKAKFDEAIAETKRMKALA

For orientation: inhibition means the drop in the measured response relative to a control, in per cent. In the case of `CN1CCN(C(C(=O)NCc2cc(Cl)cc(Cl)c2)c2ccccc2-c2ccsc2)CC1` (stereo not given), the growth inhibition in experiment [1] was 80% (active); in experiment [4] it was 95% (active). Moreover, the inhibition in experiment [2] is 11%; in experiment [3], 2%. Also, the result in experiment [5], in experiment [6], in experiment [7] and in experiment [8] was inactive.

Regarding `CC(C)CNCc1ccc(OCc2cccc(COc3ccc(CNCC(C)C)cc3I)c2)c(I)c1`, the growth inhibition in experiment [1] is 84% (active); in experiment [4], 98% (active). The inhibition is 23% in experiment [2] and -4% in experiment [3]. Moreover, the outcome in experiment [5], in experiment [6], in experiment [7] and in experiment [8] was inactive.

In the case of `CC(C)CCn1c(Sc2ccc(C#N)c([N+](=O)[O-])c2)nnc1-c1ccc(Cl)cc1`, the growth inhibition in experiment [1] is 39%; in experiment [4], 90% (active). For the same compound, the inhibition is 25% in experiment [2] and -1% in experiment [3]. For the same compound, the result in experiment [5], in experiment [6], in experiment [7] and in experiment [8] was inactive.

As to `CCCN(Cc1ccc(OCC)cc1)Cc1cc(=O)c2cc(Cl)ccc2[nH]1`, the growth inhibition in experiment [1] and in experiment [4] was 82% (active) in each case. Further, the inhibition in experiment [2] is 47%; in experiment [3], 1%. For the same compound, the result in experiment [5], in experiment [6], in experiment [7] and in experiment [8] was inactive.

With `O=C(CCC1CCCC1)N(Cc1ccc(-c2ccc(CNCCc3ccccc3)cc2)cc1)C1CCCNC1` (stereo not given), the growth inhibition in experiment [1] was 71% (active); in experiment [4], 90% (active). For the same compound, the inhibition was 99% (active) in experiment [2] and -2% in experiment [3]. In addition, the outcome in experiment [5], in experiment [6], in experiment [7] and in experiment [8] was inactive.

With `NC(=O)c1cnc2ccc(-c3cncs3)cc2c1Nc1ccc(F)c(Cl)c1`, the growth inhibition in experiment [1] was 99% (active); in experiment [4], 97% (active). Besides, the values for the inhibition in experiment [2] and in experiment [3] were 3% and 6%, respectively. Moreover, the result in experiment [5], in experiment [6], in experiment [7] and in experiment [8] was inactive.

On to `COc1ccc2c(NN=Cc3ccccc3[N+](=O)[O-])ccnc2c1`, for which the growth inhibition is 97% (active) in experiment [1] and 102% (active) in experiment [4]. Besides, the inhibition in experiment [2] is 98% (active); in experiment [3], -3%. For the same compound, the result in experiment [5], in experiment [6], in experiment [7] and in experiment [8] was inactive.

Take `CC(=O)c1ccc(NC(=O)NNC(=O)c2ccc(CCN3CCC(c4nc(COCC(F)(F)F)c(-c5ccc(F)cc5)o4)CC3)cc2)cc1`: the values for the growth inhibition in experiment [1] and in experiment [4] were 27% and 96% (active), respectively. Further, the inhibition in experiment [2] was 17%; in experiment [3], -10%. For the same compound, the outcome in experiment [5], in experiment [6], in experiment [7] and in experiment [8] was inactive.

Regarding `NC(N)=NN=Cc1c2ccc(Cl)cc2c(Cl)c2ccc(Cl)cc12`, the growth inhibition was 90% (active) in experiment [1] and 100% (active) in experiment [4]. For the same compound, the figures for the inhibition in experiment [2] and in experiment [3] were 28% and 0%, respectively. Further, the result in experiment [5], in experiment [6], in experiment [7] and in experiment [8] was inactive.

In the case of `CN(CCCN)CCCNc1ccnc2cc(Cl)ccc12`, the results for the growth inhibition in experiment [1] and in experiment [4] were -2% and 101% (active), respectively. The inhibition is 1% in experiment [2] and -10% in experiment [3]. For the same compound, the outcome in experiment [5], in experiment [6], in experiment [7] and in experiment [8] was inactive.

Take `COC(=O)C(Cc1ccccc1)C(CSCc1ccc(OC)cc1)C(=O)N[C@@H](C(=O)OC(C)(C)C)c1ccc(C(C)(C)C)cc1` (stereo not given in full): the figures for the growth inhibition in experiment [1] and in experiment [4] were 44% and 93% (active), respectively. Further, the inhibition was -1% in experiment [2] and 2% in experiment [3]. Also, the outcome in experiment [5], in experiment [6], in experiment [7] and in experiment [8] was inactive.

With `COc1ccc2nccc(NN=Cc3ccccc3Cl)c2c1`, the growth inhibition is 99% (active) in experiment [1] and 100% (active) in experiment [4]. Also, the inhibition in experiment [2] is 29%; in experiment [3], -4%. Also, the outcome in experiment [5], in experiment [6], in experiment [7] and in experiment [8] was inactive.

On to `Cc1ccc2c(Cl)c(C(=O)N3CCCc4ccccc43)sc2c1`, for which the values for the growth inhibition in experiment [1] and in experiment [4] were 15% and 99% (active), respectively. Besides, the inhibition in experiment [2] was 4%; in experiment [3], 0%. In addition, the outcome in experiment [5], in experiment [6], in experiment [7] and in experiment [8] was inactive.

As for `COc1ccc(CNCc2cccc(-c3csc(-c4nc5ccccc5[nH]4)c3)c2)cc1`, the results for the growth inhibition in experiment [1] and in experiment [4] were 22% and 100% (active), respectively. For the same compound, the inhibition in experiment [2] is 17%; in experiment [3], -1%. The outcome in experiment [5], in experiment [6], in experiment [7] and in experiment [8] was inactive.

For the compound `Cc1cc(=O)c2cc(Oc3ccc(OC(F)(F)F)cc3)ccc2[nH]1`, the growth inhibition was 71% (active) in experiment [1] and 86% (active) in experiment [4]. Also, the values for the inhibition in experiment [2] and in experiment [3] were 20% and -2%, respectively. For the same compound, the outcome in experiment [5], in experiment [6], in experiment [7] and in experiment [8] was inactive.

Take `Cc1ccc(C(=O)Nc2cc(S(=O)(=O)N3CCCC3)ccc2OCC(F)(F)F)cc1`: the results for the growth inhibition in experiment [1] and in experiment [4] were 3% and 93% (active), respectively. For the same compound, the inhibition in experiment [2] was -2%; in experiment [3], 3%. Moreover, the outcome in experiment [5], in experiment [6], in experiment [7] and in experiment [8] was inactive.

In the case of `COc1cc2nc(N3CCC(CNC(=O)c4ccc(NC(=O)c5ccc(Cl)cc5)cc4)CC3)nc(N)c2cc1OC`, the growth inhibition was 100% (active) in experiment [1] and 101% (active) in experiment [4]. Further, the inhibition is 98% (active) in experiment [2] and 0% in experiment [3]. Moreover, the result in experiment [5], in experiment [6], in experiment [7] and in experiment [8] was inactive.

As to `Cc1ccc(S(=O)(=O)N(CCCNCc2cccc(O)c2)c2ccccc2)cc1`, the growth inhibition in experiment [1] was 94% (active); in experiment [4], 95% (active). In addition, the inhibition in experiment [2] was 6%; in experiment [3], 2%. Further, the outcome in experiment [5], in experiment [6], in experiment [7] and in experiment [8] was inactive.

For `COc1ccc(CCn2c(=N)c(C(=O)NCc3ccccc3)cc3c(=O)n4cccc(C)c4nc32)cc1`, the values for the growth inhibition in experiment [1] and in experiment [4] were 37% and 102% (active), respectively. For the same compound, the values for the inhibition in experiment [2] and in experiment [3] were 29% and -3%, respectively. For the same compound, the outcome in experiment [5], in experiment [6], in experiment [7] and in experiment [8] was inactive.

Take `Oc1ccc(CNCCCCCCNCCc2ccc(Cl)cc2)cc1O`: the growth inhibition in experiment [1] was 7%; in experiment [4], 94% (active). The inhibition in experiment [2] and in experiment [3] was 2% throughout. In addition, the outcome in experiment [5], in experiment [6], in experiment [7] and in experiment [8] was inactive.
